Source: PubChem BioAssay AID623996 (NMMLSC, 2012)
Results with a measured potency or affinity are listed apart. Activity calls are given as the source filed them.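 Rule for the calls: active = fitted concentration giving half the maximal Nile Red retention below 100 µM; inactive = the rest.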

target: Multidrug resistance protein CDR1 (Candida albicans) (UniProt P43071); assay: CaCdr1 efflux pump inhibitor potency, dose response, singleplex, Cherry Pick2 set (AID 623996); conditions: S. cerevisiae AD/CaCDR1, Nile Red efflux inhibition, flow cytometry; series mostly up to 100 µM
Sequence (P43071 whole entry, looked up): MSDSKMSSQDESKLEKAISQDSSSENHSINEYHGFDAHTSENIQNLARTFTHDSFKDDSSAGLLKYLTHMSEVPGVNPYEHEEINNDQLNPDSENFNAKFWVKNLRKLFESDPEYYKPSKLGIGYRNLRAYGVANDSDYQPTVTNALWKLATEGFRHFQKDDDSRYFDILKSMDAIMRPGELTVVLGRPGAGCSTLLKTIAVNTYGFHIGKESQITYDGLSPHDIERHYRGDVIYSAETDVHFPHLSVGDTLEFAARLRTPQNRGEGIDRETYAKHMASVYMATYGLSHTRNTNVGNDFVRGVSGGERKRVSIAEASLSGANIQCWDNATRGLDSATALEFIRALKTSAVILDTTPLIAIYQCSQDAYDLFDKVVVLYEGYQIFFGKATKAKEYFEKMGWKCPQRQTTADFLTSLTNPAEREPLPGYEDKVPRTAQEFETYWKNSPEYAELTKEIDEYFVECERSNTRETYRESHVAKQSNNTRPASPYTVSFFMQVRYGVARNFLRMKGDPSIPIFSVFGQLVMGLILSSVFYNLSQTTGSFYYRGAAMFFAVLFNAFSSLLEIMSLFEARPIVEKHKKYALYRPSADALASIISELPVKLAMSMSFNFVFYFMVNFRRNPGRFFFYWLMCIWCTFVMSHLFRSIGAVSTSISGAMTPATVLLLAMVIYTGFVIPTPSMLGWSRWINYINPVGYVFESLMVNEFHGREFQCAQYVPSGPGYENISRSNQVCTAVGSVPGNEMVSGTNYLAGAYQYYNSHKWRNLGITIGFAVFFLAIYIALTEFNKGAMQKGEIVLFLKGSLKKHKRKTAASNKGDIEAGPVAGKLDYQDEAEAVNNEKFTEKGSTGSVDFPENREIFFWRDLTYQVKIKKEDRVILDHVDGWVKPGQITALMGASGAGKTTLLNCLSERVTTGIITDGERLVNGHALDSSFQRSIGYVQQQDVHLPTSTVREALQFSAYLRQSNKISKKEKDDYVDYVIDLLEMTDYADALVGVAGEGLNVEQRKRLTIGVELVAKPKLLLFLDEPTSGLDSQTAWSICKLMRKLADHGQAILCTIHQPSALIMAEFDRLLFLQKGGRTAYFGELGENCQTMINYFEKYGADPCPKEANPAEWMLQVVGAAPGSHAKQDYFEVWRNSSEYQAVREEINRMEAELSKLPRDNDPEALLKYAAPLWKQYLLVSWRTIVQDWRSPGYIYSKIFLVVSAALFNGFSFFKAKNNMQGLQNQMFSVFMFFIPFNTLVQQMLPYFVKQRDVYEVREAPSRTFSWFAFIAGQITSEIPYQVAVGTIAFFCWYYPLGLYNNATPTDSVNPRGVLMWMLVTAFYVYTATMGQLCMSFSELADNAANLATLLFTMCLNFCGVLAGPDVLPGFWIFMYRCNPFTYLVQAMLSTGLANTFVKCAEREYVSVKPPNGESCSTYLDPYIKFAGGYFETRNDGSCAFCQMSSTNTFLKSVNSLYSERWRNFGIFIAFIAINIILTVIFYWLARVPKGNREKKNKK

outcome, inactive:
COc1ccc(C(=O)NC2CC(C)(C)Cc3c2cnn3-c2ccccc2)c(OC)c1 (stereo unspecified)
O=C(Nc1ccccc1)C1=C[C@H](c2ccccc2)C[C@H](OCCCCO)O1
Cc1cc(C(=O)NC2CC(C)(C)Cc3c2cnn3-c2ccc(F)cc2)no1 (stereo unspecified)
O=C(C[n+]1cc(-c2ccc(F)cc2)n2c1CCC2)N1c2ccccc2Sc2ccccc21
COc1ccc(OC)c2sc(NC(=O)c3ccc(Br)s3)nc12
COc1ccc(C2CC(c3ccccc3C(F)(F)F)=NN2c2ccc(S(N)(=O)=O)cc2)cc1 (stereo unspecified)
O=C1C(Cc2ccccc2)Nc2ncnc(N3CCN(c4ccccc4)CC3)c2N1Cc1ccccc1 (stereo unspecified)
N#CC(C(=O)NCc1ccccc1)c1nc2ccccc2nc1N1CCCC1 (stereo unspecified)
NS(=O)(=O)c1ccc(N2N=C(c3ccccc3)CC2c2ccccc2)cc1 (stereo unspecified)
CC(C)C(=O)N1CCC2(CC1)Oc1ccc(F)cc1C(=O)C21CC(c2ccc(Cl)cc2)=NO1 (stereo unspecified)
O=C(c1ccoc1)N1CCC2(CC1)Oc1ccc(F)cc1C(=O)C21CC(c2ccccc2)=NO1 (stereo unspecified)
O=C(NC1CCCc2c1cnn2-c1ccccc1F)c1ccccn1 (stereo unspecified)
NS(=O)(=O)c1ccc(N2N=C(c3ccc(Br)cc3)CC2c2ccc(F)cc2)cc1 (stereo unspecified)
COc1cc(OC)c2c(-c3ccccc3)cc(=O)oc2c1C(CCN1CCCC(C)C1)c1ccc(N(C)C)cc1 (stereo unspecified)
CCOc1cccc2sc(NC(=O)c3ccc(Br)s3)nc12
CCO[C@@H]1OC(C(=O)Nc2ccccc2)=C[C@H](c2ccccc2)[C@H]1CCCO
CC1CN(c2nc3ccccc3nc2C(C#N)C(=O)NCc2ccc3c(c2)OCO3)CC(C)O1 (stereo unspecified)
COc1ccc(C2CC(c3ccccc3)=NN2c2ccc(S(N)(=O)=O)cc2)cc1 (stereo unspecified)
NC1=NC[C@H](Cc2ccccc2)N1CCCCC1CCCCC1
COc1ccc(CCOC(=O)c2ccc(N)c([N+](=O)[O-])c2)cc1
O=C(C1CCC(CNc2nc(=S)[nH]c3ccccc23)CC1)N1CCN(c2ccc(F)cc2)CC1 (stereo unspecified)
O=C(C1CCCN(c2ncnc3c2nc2n3CCCCC2)C1)N1CCN(c2ccccc2)CC1 (stereo unspecified)
CCc1ccc(C2=NN(c3ccc(S(N)(=O)=O)cc3)C(c3ccc(F)cc3)C2)cc1 (stereo unspecified)
O=C(CSc1nnc(Cc2cccs2)n1Cc1ccco1)Nc1ccc(Br)cc1
COc1ccc(CN2C(=O)C(C)Nc3ncnc(N4CCN(c5ccccc5)CC4)c32)cc1 (stereo unspecified)
COc1ccc(N2CCN(C(=O)C3CCCN(c4ncnc5c4nc4n5CCCCC4)C3)CC2)cc1 (stereo unspecified)
Cc1ccc(CNC(=O)C2CCC(CNc3nc(=S)[nH]c4ccccc34)CC2)cc1 (stereo unspecified)
COc1ccc2nc(NC(=O)c3cccs3)sc2c1
OCCN1CCN(CC/C=C2/c3ccccc3Sc3ccc(C(F)(F)F)cc32)CC1
CCN(CC)CCC(c1ccc(N(C)C)cc1)c1c(OC)cc(OC)c2ccc(=O)oc12 (stereo unspecified)
O=C(NCCC1=CCCCC1)C1CCC(CNc2nc(=S)[nH]c3ccccc23)CC1 (stereo unspecified)
